Data on 13 molecules can be found in PubChem BioAssay (Tox21).

Test [1] is described as follows: qHTS assay to identify small molecule antagonists of the retinoid acid receptor (RAR) signaling pathway - cell viability counter screen (AID 1159551). Note: nearly all actives have a fitted effect of over 35% in size. Put shortly:
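Cells (C3RL4) are plated, incubated overnight, dosed with compound in DMSO, then given retinol at 1 uM final. After 6 h at 37 C, CellTiter-Glo is added and luminescence read following 30 min at room temperature.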
In general terms: qHTS replaces the single test concentration by a dilution series.

Test [2] is described as follows: qHTS assay to identify small molecule antagonists of the retinoic acid receptor (RAR) signaling pathway (AID 1159552; note: nearly all actives have a fitted effect of over 50% in size). Put shortly: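 Quantitative HTS in C3RL4 RARE-luciferase reporter cells. Compounds were added with 1 uM (final) retinol; luminescence was read after 6 hr.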
Test [3] in a line: qHTS assay to identify small molecule agonists of the retinoic acid receptor (RAR) signaling pathway (AID 1159553). Put shortly: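 Seed C3RL4 reporter cells at 1,000 per well and incubate overnight at 37 C. Add compounds in DMSO, incubate 6 hr. Add luciferase reagent, wait 30 min at room temperature, read luminescence.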
The nature of test [4]: qHTS assay to identify small molecule antagonists of the estrogen related receptor (ERR) signaling pathway from Tox21 library - cell viability counter screen (AID 1224834). Note: nearly all actives have a fitted effect of over 30% in size. Note: potency is the fitted concentration of half-maximal effect. The gist of the method: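 ERR cells, 2,000/well; 6 h settle at 37 C/5% CO2; pin-tool compound transfer in DMSO; 17.5 h at 37 C; CellTiter-Fluor, 30 min; fluorescence intensity.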
Test [5] deals with Luciferin 4-monooxygenase (Photinus pyralis) (UniProt P08659). The test is described as follows: qHTS assay to identify small molecule inhibitors of firefly luciferase (AID 1224835). Note: series mostly up to about 120 µM; nearly all actives have a fitted effect of over 25% in size. Put shortly: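 Inhibition of purified Photinus luciferase is measured by luminescence. Substrate levels (D-luciferin, ATP) sit at their KM values. Each compound is tested in a concentration series.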
Sequence of Luciferin 4-monooxygenase (Photinus pyralis) (P08659 whole entry, looked up): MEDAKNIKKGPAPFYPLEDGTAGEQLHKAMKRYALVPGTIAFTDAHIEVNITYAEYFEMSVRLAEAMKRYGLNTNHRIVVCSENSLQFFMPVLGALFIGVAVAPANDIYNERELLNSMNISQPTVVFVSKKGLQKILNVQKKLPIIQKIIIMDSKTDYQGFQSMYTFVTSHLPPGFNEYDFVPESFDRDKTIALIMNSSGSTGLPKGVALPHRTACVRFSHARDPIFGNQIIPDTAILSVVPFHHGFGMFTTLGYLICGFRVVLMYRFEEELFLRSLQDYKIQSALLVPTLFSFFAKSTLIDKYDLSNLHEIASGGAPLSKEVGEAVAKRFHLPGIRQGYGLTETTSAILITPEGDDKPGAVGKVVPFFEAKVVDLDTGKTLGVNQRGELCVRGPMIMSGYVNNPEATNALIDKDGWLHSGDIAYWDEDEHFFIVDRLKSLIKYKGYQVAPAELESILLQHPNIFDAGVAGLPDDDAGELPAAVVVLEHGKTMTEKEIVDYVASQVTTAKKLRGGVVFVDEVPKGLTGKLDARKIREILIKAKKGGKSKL

Test [6] in a line: qHTS assay to identify small molecule agonists of the constitutive androstane receptor (CAR) signaling pathway - cell viability counter screen (AID 1224836). Note: nearly all actives have a fitted effect of over 45% in size. Note: potency is the fitted concentration of half-maximal effect. Put shortly:
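Counter screen multiplexed with the CAR reporter readout: HepG2 cells co-transfected with hCAR and the CYP2B6-2.2kb construct receive a 15-concentration compound series and 0.75 uM PK11195 (final), then CellTiter-Fluor fluorescence is read after 23 h.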

Test [7] in a line: qHTS assay to identify small molecule antagonists of the constitutive androstane receptor (CAR) signaling pathway - cell viability counter screen (AID 1224837). Note: nearly all actives have a fitted effect of over 45% in size. Note: potency is the fitted concentration of half-maximal effect. The gist of the method:
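Viability was measured with CellTiter-Fluor in a HepG2 line carrying stably transfected hCAR and a CYP2B6-2.2kb construct. Cells were exposed for 23 hr at 37 C to 15 compound concentrations with 50 nM CITCO as agonist.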

Test [8] in a line: qHTS assay to identify small molecule antagonists of the estrogen related receptor signaling pathway with the pleiotropic PPARgamma coactivator (PGC) from Tox21 10K library - cell viability counter screen (AID 1224840; active = well fitted cell-killing curve with a large enough effect in the repeat runs, not every such curve was filed as active; note: nearly all actives have a fitted effect of over 40% in size; note: potency is the fitted concentration of half-maximal effect). The gist of the method:
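Multiplexed viability counter screen in the PGC/ERR cell line: cells treated with DMSO-dissolved compounds for 17.5 hours at 37 C, then viability measured as CellTiter-Fluor fluorescence.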

Test [9] can be described thus: qHTS assay to identify small molecule antagonists of the estrogen related receptor signaling pathway with the pleiotropic PPARgamma coactivator (PGC) from Tox21 10K library (AID 1224841; call rule not given here; note: series mostly up to about 92 µM; actives are mostly falling curves and most rising ones were filed inactive; nearly all actives have a fitted effect of over 50% in size). Put shortly: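 Steps: plate 2,000 PGC/ERR cells per well; incubate 6 h at 37 C with 5% CO2; transfer compounds from DMSO stocks by pin tool; incubate 18 h at 37 C; add One-Glo; measure luminescence 30 min later.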

The target in test [10] is Nuclear receptor subfamily 1 group I member 3 (Homo sapiens) (UniProt Q14994). The test is described as follows: qHTS assay to identify small molecule antagonists of the constitutive androstane receptor (CAR) signaling pathway (AID 1224838).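 Note: HepG2 cells stably expressing hCAR with CYP2B6 luciferase reporter stimulated by CITCO; nearly all actives have a fitted effect of over 40% in size.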 Put shortly: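 Antagonist mode used CITCO at a final 50 nM to activate CAR in human hepatoma HepG2 cells carrying stable hCAR and a 2.2 kb CYP2B6 promoter-luciferase construct. Compounds were tested at 15 concentrations over 24 h, with luminescence as the end point.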
Sequence of Nuclear receptor subfamily 1 group I member 3 (Homo sapiens) (Q14994 whole entry, looked up): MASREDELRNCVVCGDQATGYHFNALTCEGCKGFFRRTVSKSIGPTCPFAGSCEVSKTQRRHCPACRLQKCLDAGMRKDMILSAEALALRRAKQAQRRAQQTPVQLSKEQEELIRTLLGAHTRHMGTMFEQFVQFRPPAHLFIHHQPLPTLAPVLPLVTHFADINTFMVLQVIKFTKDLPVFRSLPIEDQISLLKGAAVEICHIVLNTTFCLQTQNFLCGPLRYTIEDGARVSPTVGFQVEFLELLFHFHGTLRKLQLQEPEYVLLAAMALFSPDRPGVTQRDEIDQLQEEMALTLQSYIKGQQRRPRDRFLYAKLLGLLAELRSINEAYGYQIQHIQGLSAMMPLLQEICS

In test [11] the target is Thyrotropin receptor (Homo sapiens) (UniProt P16473). The test is described as follows: qHTS assay to identify small molecule agonists of the thyroid stimulating hormone receptor (TSHR) signaling pathway (AID 1224843; calls by dose curve; note: nearly all actives have a fitted effect of over 45% in size). The gist of the method: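 A cell-based cAMP HTRF format was run in TSHR-transfected HEK293 cells, 800 per well. Treatment: 30 min, room temperature. Detection: 1 h with labelled cAMP and anti-cAMP cryptate. Concentration-response over 15 points, three replicates.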
Sequence of Thyrotropin receptor (Homo sapiens) (P16473 whole entry, looked up): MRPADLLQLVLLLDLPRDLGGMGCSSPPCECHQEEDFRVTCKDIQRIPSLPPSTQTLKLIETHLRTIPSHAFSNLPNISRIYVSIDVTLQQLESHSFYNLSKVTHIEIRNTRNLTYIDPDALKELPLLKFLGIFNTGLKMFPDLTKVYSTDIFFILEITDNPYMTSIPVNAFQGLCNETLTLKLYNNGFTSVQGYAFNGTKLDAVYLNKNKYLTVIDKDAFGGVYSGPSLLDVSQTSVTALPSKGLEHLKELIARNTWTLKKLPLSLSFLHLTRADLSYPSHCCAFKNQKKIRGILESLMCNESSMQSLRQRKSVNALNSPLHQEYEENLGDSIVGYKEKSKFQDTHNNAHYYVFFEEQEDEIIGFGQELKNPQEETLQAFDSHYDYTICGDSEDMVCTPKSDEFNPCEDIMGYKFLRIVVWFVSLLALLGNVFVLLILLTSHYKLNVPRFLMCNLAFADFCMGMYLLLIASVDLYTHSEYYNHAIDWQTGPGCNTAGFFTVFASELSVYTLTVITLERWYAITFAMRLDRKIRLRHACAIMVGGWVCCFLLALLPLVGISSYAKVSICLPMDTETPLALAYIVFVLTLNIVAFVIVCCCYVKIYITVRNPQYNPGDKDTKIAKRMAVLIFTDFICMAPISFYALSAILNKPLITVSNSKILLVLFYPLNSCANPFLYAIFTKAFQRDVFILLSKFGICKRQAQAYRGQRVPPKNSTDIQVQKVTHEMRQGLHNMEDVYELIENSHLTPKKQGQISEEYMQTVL

The nature of test [12]: qHTS assay to identify small molecule agonists of the RXR signaling pathway - cell viability counter screen (AID 1159529). Note: nearly all actives have a fitted effect of over 50% in size. Note: potency is the fitted concentration of half-maximal effect. Put shortly: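 Cell viability is measured by CellTiter-Glo luminescence, 30 min at room temperature, in wells already read for beta-lactamase. Engineered HEK 293T cells (RXR-alpha-UAS-bla) are dosed 16 hr at 37 C. Tetraoctyl ammonium bromide serves as positive control.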

Test [13] deals with Nuclear receptor subfamily 1 group I member 3 (Homo sapiens) (UniProt Q14994). The test is described as follows: qHTS assay to identify small molecule agonists of the constitutive androstane receptor (CAR) signaling pathway (AID 1224839). Note: series mostly up to about 92 µM; nearly all actives have a fitted effect of over 15% in size. The gist of the method: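 A 15-concentration quantitative screen uses HepG2 cells co-transfected stably with human CAR and CYP2B6-2.2kb reporter. Treatment lasts 24 h with 0.75 uM PK11195 final present; ONE-Glo luminescence is the signal.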

Test [14] can be described thus: qHTS assay to identify small molecule agonists of the estrogen related receptor (ERR) signaling pathway (AID 1224820). The gist of the method:
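Luminescence readout (One-Glo, 30 min RT) from NTP-supplied ERR cell line exposed to compounds for 18 h at 37 C. Cells seeded 2,000 per well and pre-incubated 6 h before pin-tool compound transfer.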

Test [15] has as its system estrogen-related receptor alpha (ERRalpha) with PGC-1alpha coactivator, human. The experiment in a line: qHTS assay to identify small molecule antagonists of the estrogen related receptor signaling pathway with the pleiotropic PPARgamma coactivator (PGC) (AID 1224821; calls by dose curve;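 note: series mostly up to about 46 µM; lower luminescence signal means antagonism of PGC/ERR signalling; nearly all actives have a fitted effect of over 50% in size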). Put shortly: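 PGC/ERR reporter cells; 6 h pre-incubation 37 C/5% CO2; pin-tool compound in DMSO, 18 h 37 C; One-Glo added, 30 min RT; luminescence read. qHTS antagonist mode.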

A short description of test [16]: qHTS assay to identify small molecule antagonists of the estrogen related receptor signaling pathway with the pleiotropic PPARgamma coactivator (PGC) cell viability counter screen (AID 1224822;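 note: series mostly up to about 46 µM; viability read after 17.5 h compound exposure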). The gist of the method:
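Multiplexed viability counter screen run in PGC/ERR cells treated with compounds for 17.5 h at 37 C; live-cell protease signal measured by CellTiter-Fluor fluorescence.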

Test [17] is described as follows: qHTS assay to identify small molecule agonists of the estrogen related receptor signaling pathway with the pleiotropic PPARgamma coactivator (PGC) (AID 1224823). The gist of the method:
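Luminescence readout (One-Glo, 30 min RT) from PGC/ERR cell line treated 18 h at 37 C with pin-tool-delivered DMSO compound solutions; cells plated 6 h before dosing. Quantitative HTS format.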

Test [18] can be described thus: qHTS assay to identify small molecule agonists of the estrogen related receptor signaling pathway with the pleiotropic PPARgamma coactivator (PGC) from Tox21 10K library (AID 1224842). Note: nearly all actives have a fitted effect of over 15% in size. Put shortly:
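Luminescence from One-Glo (30 min, room temperature) measured after PGC/ERR cells had 18 h at 37 C with pinned compound (23 nL in DMSO). Cells had been seeded at 2,000 per well and pre-incubated 6 h.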

Results filed as inconclusive are left out. Values without a mark were called inactive. Calls of active or inactive are those of the source. Unless noted, calls come from the whole dose curve; as a rule, active = well fitted curve in the direction sought with a large enough effect in the repeat runs; inconclusive = weak or mixed curves; inactive = no such curve, though single readings can be large; an effect the other way counts as inactive or inconclusive.

`CCCCCCCCCCCCN1CCCCCC1=O`: the Potency result in test [1], in test [2], in [3], in [4], in test [5] and in [6] was “inactive” throughout. The Potency entry in test [7], in test [8] and in test [9] was “inactive” each time.
For `COc1cc(Cl)ccc1Oc1ccc(Cl)cc1Cl`, the Potency result in test [1], in [2], in test [4], in test [6], in test [7] and in [10] was “inactive” in each case. Further, the Potency result in test [8], in [9] and in [11] was “inactive” each time.
For the molecule `CNCCCCOc1ccccc1Cc1ccccc1`, the Potency result in test [12], in [5], in test [13] and in test [11] was “inactive” each time. In addition, the Potency in test [8] was 29.8 µM (active).
Consider `CC(=O)c1ccc2c(c1)N(CCCN1CCC(CCO)CC1)c1ccccc1S2`, for which the values for the Potency in test [12] and in test [4] were 10.7 µM (active) and 23.7 µM (active), respectively. Also, the Potency result in test [5], in test [6] and in [8] was “inactive” in each case.
For `CC(C)(COC(=O)c1ccccc1)COC(=O)c1ccccc1`, the Potency entry in test [12], in test [4], in test [5], in test [6], in test [7] and in test [10] was “inactive” throughout. Also, the Potency result in test [8] is “inactive”.
As for `NCC(=O)CCC(=O)O`, the Potency entry in test [12], in test [4], in test [6], in test [7], in [8] and in test [11] was “inactive” each time.
Regarding `CCCCCCCCCCO[C@@H]1O[C@H](CO)[C@@H](O)[C@H](O)[C@H]1O`, the Potency entry in [1], in test [2], in [3], in [5], in [6] and in [7] was “inactive” throughout. The Potency result in test [13] and in [8] was “inactive” throughout.
For `CC(=O)[O][Al][O]C(C)=O`, the Potency entry in test [12], in test [3], in test [4], in [6], in [7] and in test [8] was “inactive” throughout. Besides, the Potency entry in test [9] is “inactive”.
In the case of `OCc1cc(C(O)CNCCCCCCOCCCCc2ccccc2)ccc1O` (configuration not stated), the Potency result in [1], in test [2], in test [3], in test [15], in test [5] and in [8] was “inactive” in each case. The Potency result in test [9] and in test [18] was “inactive” in each case. The result in test [14], in [16] and in [17] was inactive. Further, the figures for the Potency in [4], in test [6] and in test [7] were 10.6 µM (active), 10.6 µM (active) and 13.3 µM (active), respectively.
For the molecule `O=C1[C@H]2CCCC[C@H]2C(=O)N1CCCCN1CCN(c2nsc3ccccc23)CC1`, the Potency result in [1], in test [2], in test [3], in test [5], in test [6] and in test [7] was “inactive” in each case. Further, the Potency result in test [13], in test [18] and in test [11] was “inactive” each time. For the same molecule, the Potency in [4] was 29.8 µM (active).
As to `C/C=C/C=C/CO`, the Potency result in [12], in test [4], in [5], in [6], in [7] and in test [8] was “inactive” each time. The Potency entry in [11] was “inactive”.
Consider `C[C@H](CCC(=O)O)[C@H]1CC[C@H]2[C@@H]3CC[C@@H]4C[C@H](O)CC[C@]4(C)[C@H]3C[C@H](O)[C@]12C`, for which the Potency entry in test [1], in test [2], in test [3], in test [5] and in test [6] was “inactive” in each case.
Turning to `CCO[Si](CCCCl)(OCC)OCC`, the Potency entry in test [1], in test [2], in test [3], in test [4], in test [5] and in test [6] was “inactive” each time. Also, the Potency entry in test [7], in test [10], in test [8] and in test [11] was “inactive” throughout.
